Common to all, as to assay: NCI-60 one-dose screen, 48 h (100 = growth as untreated, 0 = no growth, -100 = all killed)
For one experiment, the system named is NCI-H226 lung. The following applies: 10 µM.
A further experiment relates to HOP-62 NSCLC. Particulars: 10 µM.
Another experiment deals with NCI-H460 lung. Particulars: 10 µM.
The next experiment has as its system A549/ATCC NSCLC. Particulars: 10 µM.
The next experiment relates to DU-145 prostate. The following applies: 10 µM.
The next experiment has as its system SF-268 CNS. Particulars: 10 µM.
The subject of the next experiment is SF-295 CNS. Particulars: 10 µM.
Another experiment has as its system SF-539 CNS. The following applies: 10 µM.
Another experiment relates to UACC-257 melanoma. Particulars: 10 µM.
A further experiment relates to M14 melanoma. Particulars: 10 µM.
The next experiment has as its system HCT-15 colon. The following applies: 10 µM.
The subject of the next experiment is HT29 colon. The following applies: 10 µM.
The test system of another experiment is SNB-75 CNS. Particulars: 10 µM.
Another experiment concerns SNB-19 CNS. Particulars: 10 µM.
For a further experiment, the system named is U251 CNS. The following applies: 10 µM.
The test system of a further experiment is SK-MEL-5 melanoma. The following applies: 10 µM.
The next experiment deals with UACC-62 melanoma. The following applies: 10 µM.
The next experiment relates to SK-MEL-28 melanoma. Particulars: 10 µM.
In another experiment the test system is SK-MEL-2 melanoma. Particulars: 10 µM.
In the next experiment the test system is HL-60(TB) leukemia. The following applies: 10 µM unless noted.

The panel holds about 83,000 compounds, 20% with a hit somewhere; the sample as a whole holds those more often.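 Step 1: grow cells in 96-well plates. Step 2: add test compound at a single concentration. Step 3: incubate 48 h. Step 4: record percent growth.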 Unmarked numbers belong to inactive results. Calls of active or inactive are those of the source. The calls were made as follows: active = growth percent below 10; inactive = the rest.

Regarding `CC1=C(CCC=NNC(N)=O)C2=C(C)C3(CC3)[C@@](C)(O)C(=O)C2=C1`, the growth with NCI-H226 lung is -71.7% (active); in the experiment on HOP-62 NSCLC, -78.8% (active); in the experiment with NCI-H460 lung it was -24.8% (active); with A549/ATCC NSCLC, -28.6% (active); in the experiment with DU-145 prostate it was -29.2% (active); in the experiment on SF-268 CNS it was -31.4% (active). Moreover, the growth in the experiment on SF-295 CNS is 1.93% (active); with SF-539 CNS, -99.1% (active); with UACC-257 melanoma, -76.1% (active); in the experiment with M14 melanoma it was -35.8% (active); in the experiment on HCT-15 colon, -49.2% (active); in the experiment with HT29 colon it was -31% (active). Besides, the growth was -96.2% (active) in the experiment on SNB-75 CNS; -38.6% (active) in the experiment with SNB-19 CNS; -77.4% (active) with U251 CNS; -100% (active) with SK-MEL-5 melanoma; -88.1% (active) with UACC-62 melanoma; -79.8% (active) with SK-MEL-28 melanoma. The growth in the experiment with SK-MEL-2 melanoma is -76.9% (active).
For `CC(C)N=C([Se])NC(=O)c1ccccc1`, the growth is -33.5% (active) with NCI-H226 lung; 8.36% (active) in the experiment on HOP-62 NSCLC; -25.8% (active) in the experiment on NCI-H460 lung; 8.83% (active) with A549/ATCC NSCLC; -74.6% (active) in the experiment on DU-145 prostate; 14.3% with SF-268 CNS. The growth with SF-295 CNS was -23.9% (active); in the experiment with SF-539 CNS, -82.9% (active); in the experiment on UACC-257 melanoma it was -36.2% (active); in the experiment with M14 melanoma, -65.2% (active); in the experiment with HCT-15 colon, 1.65% (active); with HT29 colon, 12.5%. The growth was -49.5% (active) in the experiment with SNB-75 CNS; 11.4% in the experiment on SNB-19 CNS; -59.4% (active) with U251 CNS; -57.1% (active) in the experiment on SK-MEL-5 melanoma; -35.3% (active) in the experiment with UACC-62 melanoma; -43.9% (active) in the experiment on SK-MEL-28 melanoma. Further, the growth in the experiment with SK-MEL-2 melanoma was -40% (active); with HL-60(TB) leukemia it was -15.4% (active).
Consider `CC(=O)Oc1ccccc1C(=O)NC([Se])=NC1CCCCC1`, for which the growth is -21% (active) with NCI-H226 lung; 9.51% (active) in the experiment with HOP-62 NSCLC; 6.6% (active) with NCI-H460 lung; 20.4% in the experiment with A549/ATCC NSCLC; 20% with DU-145 prostate; 66.1% with SF-268 CNS. The growth in the experiment with SF-295 CNS is -8.45% (active); in the experiment on SF-539 CNS, -84.7% (active); in the experiment with UACC-257 melanoma it was -1.74% (active); in the experiment on M14 melanoma, 20.7%; in the experiment on HCT-15 colon, 3.57% (active); in the experiment with HT29 colon it was 32.1%. Besides, the growth in the experiment on SNB-75 CNS was -75.3% (active); in the experiment with SNB-19 CNS it was 12.3%; in the experiment with U251 CNS, 24.2%; with SK-MEL-5 melanoma it was -80% (active); with UACC-62 melanoma, -57.5% (active); in the experiment with SK-MEL-28 melanoma, -14.7% (active). For the same compound, the growth with SK-MEL-2 melanoma is -43.7% (active); with HL-60(TB) leukemia it was 7.53% (active).
`COc1cc2cc(C(=O)N3C[C@@H](CCl)c4c3cc(OC(=O)N3CCN(C(=O)CCC(=O)N5CCN(C)CC5)[C@@H]5CSSC[C@@H]53)c3ccccc43)[nH]c2c(OC)c1OC`: the growth is -11.6% (active) in the experiment on NCI-H226 lung; -55.3% (active) with HOP-62 NSCLC; -67.7% (active) with NCI-H460 lung; -59.7% (active) in the experiment with A549/ATCC NSCLC; -4.3% (active) in the experiment with DU-145 prostate; -28.4% (active) in the experiment on SF-268 CNS. The growth was -88.5% (active) in the experiment with SF-295 CNS; -91.8% (active) with SF-539 CNS; -71.7% (active) in the experiment on UACC-257 melanoma; -81.7% (active) in the experiment on M14 melanoma; -87.4% (active) with HCT-15 colon; -84.3% (active) with HT29 colon. In addition, the growth was -90.1% (active) in the experiment with SNB-75 CNS; -50.2% (active) in the experiment with SNB-19 CNS; -71.2% (active) in the experiment on U251 CNS; -100% (active) in the experiment on SK-MEL-5 melanoma; -64% (active) with UACC-62 melanoma; -94.4% (active) with SK-MEL-28 melanoma. Further, the growth is -83.3% (active) in the experiment on SK-MEL-2 melanoma and -37.6% (active) in the experiment on HL-60(TB) leukemia.
With `CC[C@@]12CC(C(=O)OC)=C3Nc4cc5c(cc4[C@@]34CCN(C[C@H]3O[C@H]31)[C@@H]24)[C@@H]1[C@H](O5)[C@@H](O)[C@@]2(CC)CC(C(=O)OC)=C3Nc4cc(OC)ccc4[C@@]34CCN1[C@@H]24`, the growth was -4.56% (active) in the experiment on NCI-H226 lung; 21.5% in the experiment with HOP-62 NSCLC; 15.9% with NCI-H460 lung; 25.7% with A549/ATCC NSCLC; 50.7% in the experiment on DU-145 prostate; 38.5% with SF-268 CNS. In addition, the growth in the experiment with SF-295 CNS was 0.382% (active); in the experiment on SF-539 CNS it was 21.7%; with UACC-257 melanoma, 54.3%; with M14 melanoma, 28.7%; with HCT-15 colon it was -38.1% (active); in the experiment on HT29 colon, 10.7%. For the same compound, the growth in the experiment with SNB-75 CNS is -4.82% (active); in the experiment with SNB-19 CNS it was 21.3%; in the experiment on U251 CNS, 17.2%; in the experiment with SK-MEL-5 melanoma it was -85.1% (active); in the experiment on UACC-62 melanoma, 3% (active); with SK-MEL-28 melanoma, 27.1%. Also, the growth in the experiment on SK-MEL-2 melanoma is -12% (active); with HL-60(TB) leukemia, -17% (active).
As for `O=C(/C=C/c1ccc(Br)cc1)c1nc2ccccc2n1Cc1ccc(Br)cc1`, the growth with NCI-H226 lung is -70.1% (active); in the experiment on HOP-62 NSCLC it was -22.1% (active); in the experiment on NCI-H460 lung, -14.4% (active); with A549/ATCC NSCLC, 30%; in the experiment with DU-145 prostate, 17.9%; with SF-268 CNS it was 29.9%. For the same compound, the growth in the experiment on SF-295 CNS is -34.9% (active); in the experiment on SF-539 CNS, -60.2% (active); in the experiment with UACC-257 melanoma it was -4.85% (active); with M14 melanoma, -26.7% (active); in the experiment with HCT-15 colon, -68.4% (active); with HT29 colon, -27.6% (active). Moreover, the growth with SNB-75 CNS is 45%; in the experiment with SNB-19 CNS it was -66.9% (active); in the experiment with U251 CNS, -86.3% (active); in the experiment with SK-MEL-5 melanoma it was 1.54% (active); in the experiment on UACC-62 melanoma, -66.5% (active); with SK-MEL-28 melanoma, -43.9% (active). In addition, the growth is 2.53% (active) in the experiment with SK-MEL-2 melanoma and -13.2% (active) with HL-60(TB) leukemia.
`O=C([Se]C1C=CCCC1)c1ccc(C(=O)[Se]C2C=CCCC2)s1` (centres undefined): the growth with NCI-H226 lung was -42.9% (active); with HOP-62 NSCLC it was -50.6% (active); in the experiment with NCI-H460 lung, 4.46% (active); with A549/ATCC NSCLC, -7.22% (active); in the experiment on DU-145 prostate, -3.45% (active); in the experiment on SF-268 CNS, 0.795% (active). The growth is -44.2% (active) with SF-295 CNS; -100% (active) in the experiment with SF-539 CNS; -74.7% (active) in the experiment on UACC-257 melanoma; -81.2% (active) in the experiment with M14 melanoma; -25.1% (active) in the experiment with HCT-15 colon; -25.6% (active) in the experiment with HT29 colon. Further, the growth in the experiment with SNB-75 CNS is -77.6% (active); with SNB-19 CNS it was -93.8% (active); in the experiment with U251 CNS it was -88% (active); with SK-MEL-5 melanoma it was -88.8% (active); in the experiment on UACC-62 melanoma, -89.2% (active); in the experiment on SK-MEL-28 melanoma, -79.4% (active). Besides, the growth in the experiment on SK-MEL-2 melanoma was -37.7% (active); with HL-60(TB) leukemia, 1.11% (active).

The record behind these values is PubChem BioAssay (NCI).
